An excerpt weighted towards active compounds, which were near 2.8% of everything screened.
PAFAH1B3 FP inh: PAFAH1B3 (human) inhibition; recombinant PAFAH1B3, FP-rhodamine probe, fluorescence polarization; inhibition, % at 3.39 µM; hit rate 0.28% among 340,000; AID 492972;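 active means inhibition above the screen-wide average of all tested compounds plus 3 SD, cut at about 25% in these data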;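 further: 0% = enzyme with DMSO only and 100% = wells lacking PAFAH1B3 protein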
pPAFAH FP inh: pPAFAH (human) enzyme inhibition; Q13093; recombinant pPAFAH, FP-rhodamine probe fluorescence polarization; inhibition, % at 3.39 µM; hit rate 1.5% among 330,000;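 active means inhibition above the mean inhibition across the screen plus 3 SD, cut at about 25% in these data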;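 further: inhibitors block binding of the rhodamine activity-based probe so polarization drops; 0% = enzyme with DMSO and 100% = wells lacking pPAFAH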
Target sequence (Q13093 whole entry, looked up): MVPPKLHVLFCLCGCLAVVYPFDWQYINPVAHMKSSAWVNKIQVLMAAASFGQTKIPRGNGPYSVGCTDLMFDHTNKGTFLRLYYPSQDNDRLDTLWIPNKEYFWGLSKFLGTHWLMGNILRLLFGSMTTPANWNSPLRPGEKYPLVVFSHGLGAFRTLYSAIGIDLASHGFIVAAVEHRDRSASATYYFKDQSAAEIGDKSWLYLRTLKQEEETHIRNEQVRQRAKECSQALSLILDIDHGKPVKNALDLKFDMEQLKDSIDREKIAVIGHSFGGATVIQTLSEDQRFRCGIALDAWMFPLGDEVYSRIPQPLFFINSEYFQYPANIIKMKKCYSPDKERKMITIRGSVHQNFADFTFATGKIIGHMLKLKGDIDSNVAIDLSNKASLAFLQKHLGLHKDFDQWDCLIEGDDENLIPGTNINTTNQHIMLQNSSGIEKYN
PAFAH1B2 inh: inhibitors of human PAFAH1B2; P68402; recombinant PAFAH1B2, FP-rhodamine activity probe, fluorescence polarization; inhibition, % at 3.39 µM; hit rate 1.2% among 340,000;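 active means inhibition above the mean of all tested compounds plus 3 SD, cut at about 24% in these data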;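 further: 0% = enzyme with DMSO and 100% = wells lacking PAFAH1B2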
Target sequence (P68402 whole entry, looked up): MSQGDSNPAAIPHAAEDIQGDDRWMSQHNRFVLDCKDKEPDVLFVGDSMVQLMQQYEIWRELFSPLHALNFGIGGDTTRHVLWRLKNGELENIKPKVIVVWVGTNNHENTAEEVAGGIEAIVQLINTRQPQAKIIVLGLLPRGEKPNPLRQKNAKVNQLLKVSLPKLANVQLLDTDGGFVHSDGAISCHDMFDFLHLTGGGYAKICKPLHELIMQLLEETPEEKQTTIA
PAFAH2 FP inh: inhibitors of human PAFAH2; Q99487; recombinant PAFAH2, FP-rhodamine activity probe, fluorescence polarization; inhibition, % at 3.39 µM; hit rate 0.99% among 340,000;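 active means inhibition above the mean over all tested compounds plus 3 SD, cut at about 30% in these data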;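 further: inhibitors block probe labeling of enzyme so polarization drops; 0% = enzyme with DMSO and 100% = wells lacking PAFAH2 protein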
Fam108B inh: Fam108B inhibition, counter-screen for RBBP9 inhibitors; hit rate 0.33% among 300,000; inhibition, % at 9.51 µM; AID 1947; recombinant Fam108B, FP-Rh probe fluorescence polarization;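 active means inhibition above the screen mean inhibition plus 3 SD, computed separately per campaign, cut at about 18% in these data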;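 further: inhibitors lower polarization as less probe binds the enzyme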
PME-1 inh: PME-1 (human) inhibition. Q9Y570. recombinant PME-1, FP-Rh probe fluorescence polarization. inhibition, % at 5.9 µM. hit rate 0.53% among 320,000. AID 2130;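 active means inhibition above the campaign mean of all compounds plus 3 SD, cut at about 26% in these data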;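 further: competitive labeling of PME-1 active site by serine hydrolase directed probe; 0% = PME-1 with DMSO and 100% = wells lacking PME-1 enzyme; inhibitors block probe labeling so polarization falls and inhibition rises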
Fam108b inh conf: confirmation of mouse Fam108b serine hydrolase inhibitors | shares compounds with Fam108B inh | recombinant Fam108b, FP-Rh probe fluorescence polarization | inhibition, % at 9.51 µM | hit rate 44% among 930;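 active means inhibition above a limit from the primary screen, the mean over all compounds plus 3 SD, cut at about 19% in these data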;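 further: 0% = median of active Fam108b wells and 100% = catalytically dead S170A mutant; inhibitors free the probe so polarization falls as inhibition rises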
Fam108b inh: inhibits mouse Fam108b in gel-based ABPP. shares compounds with Fam108B inh. recombinant Fam108b, fluorophosphonate probe. inhibition, % at 20 µM. hit rate 44% among 260. AID 588649; in the data active means inhibition above about 40%
Numbers without * were called inactive; / = no result shown.

SMILES | PAFAH1B3 FP inh | pPAFAH FP inh | PAFAH1B2 inh | PAFAH2 FP inh | Fam108B inh | PME-1 inh | Fam108b inh conf | others
Cc1ccc(C2C3=C(CC(C)(C)CC3=O)N=C3c4ccccc4C(=O)C32)cc1 (configuration not stated) | 18 | 15 | 17 | 18 | 23* | 11 | 15
Nc1ccc(C#Cc2ccc3sc4ccccc4c(=O)c3c2)cc1 | -2 | 7 | -6 | -5 | 22* | 7 | -3
CC(=O)c1c(C)[nH]c(C(=O)OCc2nnc(-c3ccccc3)o2)c1C | 4 | -1 | -3 | 26 | 2 | -1 | /
O=C(Cc1ccc(Cl)cc1)N/N=C/c1ccncc1 | 6 | 0 | 7 | -1 | 4 | -3 | /
CN(C(=O)c1ccc(NC(=O)Cc2ccc(NC(=O)C3CCN(S(=O)(=O)c4cccc([N+](=O)[O-])c4)CC3)cc2)cc1)C1CCCC1 | -7 | / | -14 | -11 | / | / | /
COc1ccccc1C1C2=C(CC(C)(C)CC2=O)Nc2nnnn21 (configuration not stated) | 7 | -1 | -4 | 3 | 1 | -5 | /
COc1ccc(/C=N/NC(=O)c2cc(C34CC5CC(CC(C5)C3)C4)[nH]n2)cc1O | -1 | 13 | 29* | 6 | 24* | -8 | 3
COc1ccc(NC(=S)NNc2ccc([N+](=O)[O-])cc2S(=O)(=O)Nc2ccc(C)cc2C)cc1 | 7 | 9 | 7 | 2 | 32* | 22 | 11
COc1cccc(/C=N/Nc2nc(Nc3ccc([N+](=O)[O-])cc3)nc(N3CCCC3)n2)c1O | / | 16 | / | / | 25* | 5 | 31*
COC(=O)c1ccc(NC(=O)C23CCC(C)(C(=O)O2)C3(C)C)cc1 (configuration not stated) | 4 | 2 | 4 | -2 | 2 | 1 | /
O=C(N/N=C/c1ccc([N+](=O)[O-])cc1)c1ccc(COc2ccccc2-c2ccccc2)cc1 | -4 | -5 | -1 | 17 | 26* | -11 | 3
CCN(CC)c1nc2c3c(nc4c(c3c1C#N)CC(=O)N4c1ccc(Cl)cc1)NC(C)=N2 | 14 | 64* | 15 | 15 | 24* | 27* | 18*
C/C=C(\C)C(=O)NCCN1C2=NC[C@H](C(C)C)N2C[C@@H]1Cc1ccc(OC)cc1 | 1 | 5 | 4 | -2 | 21* | 4 | -7
CC(C)(C)c1nc2scc(-c3ccc(Cl)cc3)c2c(=O)o1 | 4 | -1 | 2 | 1 | 21* | -4 | 19*
COC(=O)C1=C(C(=O)OC)[C@@H]2N(C)c3ccccc3[C@@]23C[C@@H](C(=O)OC)N(C(=O)c2ccc(Br)cc2)C3=N1 | 11 | -4 | -2 | -5 | -6 | 1 | /
COc1ccc(OC)c(N2C(=O)c3cccnc3C2=O)c1 | 8 | 5 | 0 | 1 | 1 | 1 | /
Cc1noc(C)c1COc1ccc(C(=O)OCC(=O)Nc2ccc(S(N)(=O)=O)cc2)cc1 | 5 | 0 | 5 | -1 | / | -4 | /
CC1CCN(CCc2nc3cc(NC(=O)COc4ccc([N+](=O)[O-])cc4)ccc3n2C)CC1 | 10 | 4 | 6 | 7 | -4 | 1 | /
C1=C(CCNc2ncnc3c2[nH]c2ccccc23)CCCC1 | 11 | 7 | 8 | 4 | 21* | 45* | 8
CCCc1nc2nc(C)c(NS(=O)(=O)c3ccc(C(C)(C)C)cc3)c(=O)n2[nH]1 | 9 | 4 | 9 | 9 | -2 | 2 | /
O=C(c1ccc([N+](=O)[O-])cc1)N(Cc1cccs1)C1CCS(=O)(=O)C1 (configuration not stated) | -9 | -3 | 0 | 0 | 3 | -7 | /
Cc1cc(N)ccc1-n1c(C)ccc1C | 24 | 33* | 6 | 9 | 42* | 90* | 4
CCOC(=O)C1CCN(C(=O)Nc2ccc3nc(-c4ccco4)c(-c4ccco4)nc3c2)CC1 | 13 | 60* | 11 | 21 | 34* | 11 | 40* | Fam108b inh=0
O=C(N/N=C/c1ccc([N+](=O)[O-])cc1)c1ccccc1OCc1ccccc1 | 4 | 1 | 0 | -2 | -7 | 9 | /
CCOc1ccc(NC(=O)CN(C)C(=O)COc2cccc3c2OC(C)(C)C3)cc1OCC | 1 | -2 | 1 | -3 | / | -5 | /
SMILES | PAFAH1B3 FP inh | pPAFAH FP inh | PAFAH1B2 inh | PAFAH2 FP inh | Fam108B inh | PME-1 inh | Fam108b inh conf | others
COc1ccc(Cl)cc1Nc1nc(-c2sc(NC(=O)c3ccco3)nc2C)cs1 | 8 | 24 | 8 | 8 | 19* | 12 | 6
COc1cc(-c2nc(-c3ccc4c(c3)-c3ccccc3S4(=O)=O)c(-c3ccccc3)[nH]2)cc(OC)c1OC | -4 | 14 | -11 | -29 | 29* | 14 | 4
CC(Sc1nnc(NC2CCCCC2)s1)C(=O)Nc1ccc2c(c1)C(=O)c1ccccc1C2=O (configuration not stated) | 1 | 6 | 1 | -10 | 27* | 32* | 5
NC(=O)NC(=O)COC(=O)c1ccc(OC(F)(F)F)cc1 | 6 | 3 | 0 | 5 | 1 | -5 | /
CC(=O)c1cccc(NS(=O)(=O)c2ccc(N/C=C\C(=O)c3ccc(F)cc3)cc2)c1 | 0 | -6 | 0 | 0 | 22* | -15 | -6
Nc1c(S(=O)(=O)c2cccc(Cl)c2)c2nc3ccccc3nc2n1N=Cc1ccc(O)c(O)c1 | / | / | / | / | / | / | / | Fam108b inh=80*
COc1ccc(C(=O)NC(C)CCc2ccccc2)cc1 (configuration not stated) | -3 | -2 | 0 | -2 | -1 | -5 | /
Clc1ccccc1C(c1ccccc1)(c1ccccc1)n1ccnc1 | -2 | 2 | 11 | -1 | 32* | -14 | 46* | Fam108b inh=45*
Cc1cc(C)nc(SCc2ccc(C(=O)NN=Cc3cccc(O)c3O)cc2)n1 | / | / | / | / | / | / | / | Fam108b inh=90*
CCOc1ccc(Br)cc1S(=O)(=O)NC1=NCCCCC1 | 9 | 3 | 1 | 1 | / | / | /
CC1CCN(S(=O)(=O)c2ccc(NC(=O)[C@@H]3CCCN3C(=O)c3cccs3)cc2)CC1 | -6 | 25* | 37* | 1 | / | 8 | /
CC1=NOC(=O)/C1=C/c1ccc(-c2ccc(Cl)cc2)o1 | 11 | 12 | 10 | 32* | 19* | -1 | 16
O=C(Nc1ccc(-c2csc(Nc3cccc(C(F)(F)F)c3)n2)cc1)c1cc([N+](=O)[O-])cc(C(F)(F)F)c1 | 27* | -1 | 24 | 48* | 41* | 1 | 11
Cc1cccc(C(=O)NCC(=O)OCC(=O)NC2CCCCCCC2)c1 | 7 | 13 | 3 | 1 | 0 | 4 | /
O=C(CN1CCN(c2ccccc2O)CC1)Nc1ccc2c(c1)OCCCO2 | 10 | 2 | 2 | 4 | / | -4 | /
CN(C)c1ccc(/C=C(\C#N)C(=O)NCc2ccco2)cc1 | / | 11 | / | / | 29* | 18 | -8
